Compounds with a hit are over-represented: about 2.9% of the library has one in this group of screens.
EPAC1 ag val: Validation qHTS for agonist of cAMP-regulated guanine nucleotide exchange factor 3 (EPAC1); Potency, µM, most hits filed as activators; EPAC1 Rap1b BODIPY-GDP exchange, fluorescence; Rap guanine nucleotide exchange factor 3 (Homo sapiens), O95398; 16,000 compounds, 1% hits; AID 1645883, 2021; also: nearly all actives have a fitted effect of over 70% in size
EPAC2 ant val: Validation qHTS for antagonist of cAMP-regulated guanine nucleotide exchange factor 4 (EPAC2); Rap guanine nucleotide exchange factor 4 (Homo sapiens), Q8WZA2; 16,000 compounds, 1.7% hits; AID 1645886, 2021; EPAC2 Rap1B BODIPY-GDP exchange, fluorescence; Potency, µM (series often up to 112 µM), hits mostly inhibitors; also: nearly all actives have a fitted effect of over 40% in size
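Normalized against a 6.5 mM cAMP agonist control, compounds were tested on 100 nM EPAC2 exchanging Rap1B-bound BODIPY-GDP (250 nM) for 50 uM GDP. Fluorescence drop (ex 480, em 540 nm) was tracked at room temperature over 30 min at 5-min intervals.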
Large screens that a line does not name were inactive; ! = not confirmed by another sample. Calls follow the shape of the dose curve; as a rule, active = well fitted curve in the direction sought with a large enough effect; inconclusive = small, poorly fitted or top-dose-only effect, or another doubt; inactive = no such curve, though single readings can be large; an effect the other way counts as inactive or inconclusive.

CO[C@H]1C[C@H](O[C@H]2[C@H](C)[C@@H](O[C@@H]3O[C@H](C)C[C@H](N(C)C)[C@H]3OC(C)=O)[C@@H](C)C[C@]3(CO3)C(=O)[C@H](C)[C@@H](OC(C)=O)[C@@H](C)[C@@H](C)OC(=O)[C@@H]2C)O[C@@H](C)[C@@H]1OC(C)=O	none
Nc1c2ccccc2nc2ccccc12 (tested in a mixture with another compound)	EPAC2 ant val 79.4µM
C=C1CCC(O)C/C1=C\C=C1/CCCC2(C)C1CCC2C(C)/C=C/C(C)C(C)C (stereo unspecified)	EPAC2 ant val 50.1µM
CC(=O)Oc1ccc2c(c1)CC[C@@H]1[C@@H]2CC[C@]2(C)[C@@H](O)CC[C@@H]12	EPAC1 ag val 28µM
CN1CC(O)C2=CC(=O)C(=O)C=C21 (stereo unspecified)	EPAC2 ant val 79µM
CCCCC(=O)O[C@H]1CC[C@H]2[C@@H]3CCc4cc(O)ccc4[C@H]3CC[C@]12C	EPAC2 ant val 50.1µM
C[C@@H]1C[C@H]2[C@@H]3CCC4=CC(=O)C=C[C@]4(C)[C@@]3(F)[C@@H](O)C[C@]2(C)[C@@]1(O)C(=O)COC(=O)c1cccc(S(=O)(=O)O)c1	none
COc1ccc2[nH]cc(CCNc3nc(-c4ccccc4OC)nc4ccccc34)c2c1	EPAC1 ag val inconclusive
CO[C@@H]1[C@H](OC(=O)/C=C/C=C/C=C/C=C/C(=O)O)CC[C@]2(CO2)[C@H]1[C@@]1(C)O[C@@H]1CC=C(C)C	none
O=C([C@@H]1C[C@@H](Sc2nc3ccccc3[nH]2)CN1Cc1ccc(Cl)cc1)N1CCN(c2ccccc2F)CC1	none
O=C1CCCCN1CCC(=O)N1CCOc2ccc(C(O)C3CCCCC3)cc2C1 (stereo unspecified)	EPAC2 ant val inconclusive
COC(=O)C1=C(C)NC(COC(N)=O)=C(C(=O)OC(C)C)C1c1cccc(Cl)c1Cl (stereo unspecified)	EPAC1 ag val inconclusive, EPAC2 ant val 50µM
COc1ccc(S[C@@H](CCN2CC[C@H](C)CCC2=O)c2ccccc2)cc1	EPAC2 ant val inconclusive
CN(C)CC/C=C1/c2ccccc2CSc2ccccc21	none
O=C(O)c1cc(O)c2c(c1)[C@H]([C@H]1c3cc(C(=O)O)cc(O)c3C(=O)c3c(O[C@@H]4O[C@H](CO)[C@@H](O)[C@H](O)[C@H]4O)cccc31)c1cccc(O[C@@H]3O[C@H](CO)[C@@H](O)[C@H](O)[C@H]3O)c1C2=O	EPAC1 ag val inconclusive, EPAC2 ant val 79µM
COc1ccc(-c2nc3cnc(Oc4ccccc4)nc3n(CCC#N)c2=O)cc1	EPAC1 ag val inconclusive
OCCN1CCN(CCCN2c3ccccc3Sc3ccc(Cl)cc32)CC1	EPAC2 ant val 35µM!
Oc1cc(-c2nc3ccccc3s2)cc2c1OCCN(Cc1cn[nH]c1-c1ccc(Cl)cc1)C2	none
O=C(NCCN1Cc2ccccc2OC(c2ccccc2F)C1)c1cncs1 (stereo unspecified)	none
COc1cc(-c2coc3cc(OCc4ccccc4)c(OC)c(O)c3c2=O)cc(O)c1OC	EPAC1 ag val 112µM
CN(Cc1ccco1)c1ncnc2ccc(-c3ccoc3)cc12	EPAC2 ant val 45µM
O=C(Nc1ccc(C(=O)Nc2ccc(C(=O)Nc3ccc(S(=O)(=O)O)c4cc(S(=O)(=O)O)cc(S(=O)(=O)O)c34)cc2)cc1)Nc1ccc(C(=O)Nc2ccc(C(=O)Nc3ccc(S(=O)(=O)O)c4cc(S(=O)(=O)O)cc(S(=O)(=O)O)c34)cc2)cc1	EPAC2 ant val 22µM
C#C[C@]1(O)CC[C@H]2[C@@H]3CCc4cc(O)ccc4[C@H]3CC[C@@]21C	none
Cn1nccc1C(=O)NCC1CCC2(CCN(Cc3ccc(-c4ccc(Cl)cc4)o3)CC2)O1 (stereo unspecified)	none
CCOC(=O)Oc1c(OC)cc(C(=O)O[C@@H]2C[C@@H]3CN4CCc5c([nH]c6cc(OC)ccc56)[C@H]4C[C@@H]3[C@H](C(=O)OC)[C@H]2OC)cc1OC	EPAC1 ag val 31.6µM!
CC(C)(C)C(=O)OCC(=O)[C@H]1CC[C@H]2[C@@H]3CCC4=CC(=O)CC[C@]4(C)[C@H]3CC[C@]12C	none
CC(=O)N1CCC2(CC1)CCN(C(c1ccccc1)c1ccccc1)CC2	none
O=C(c1cnsn1)N1CCOc2ccc(C(O)C(c3ccccc3)c3ccccc3)cc2C1 (stereo unspecified)	none
CCC(C)C(=O)OC1CC(C)C=C2C=CC(C)C(CCC3CC(O)CC(=O)O3)C21 (stereo unspecified)	none
CCO[C@H]1[C@H](NC(=O)c2cccnc2)c2ccccc2C12CCN(C(=O)c1ccoc1)CC2	none
COC(=O)[C@H]1[C@H]2C[C@@H]3c4[nH]c5cc(OC)ccc5c4CCN3C[C@H]2C[C@@H](OC(=O)COc2ccc(OC)cc2)[C@@H]1OC	none
CC[C@]1(O)C[C@H]2CN(CCC3=c4ccccc4=N[C]3[C@@](C(=O)OC)(c3cc4c(cc3OC)N(C)[C@H]3[C@@](O)(C(N)=O)[C@H](O)[C@]5(CC)C=CCN6CC[C@]43[C@@H]65)C2)C1	none
OCC1OC(Oc2cccc3cccnc23)C(O)C(O)C1O (stereo unspecified)	none
CC(C)(C=O)Cc1cc(C(C)(C)C)c(O)c(C(C)(C)C)c1	EPAC2 ant val inconclusive
Cc1ccc(SC[C@H](Cc2ccccc2)N2CC[C@@H](C)CCC2=O)cc1	EPAC2 ant val inconclusive
CC(C)(C)CC(=O)OCC(=O)[C@@]12OC(C)(C)O[C@@H]1C[C@H]1[C@@H]3CCC4=CC(=O)C=C[C@]4(C)[C@@]3(F)[C@@H](O)C[C@@]12C	none
CC(=O)OCC(=O)[C@@]1(O)CC[C@H]2[C@@H]3CCC4=CC(=O)CC[C@]4(C)C3=CC[C@@]21C	none
CCC(=O)OC1CCC2C3CCc4cc(O)ccc4C3CC[C@]12C (stereo partly specified)	EPAC2 ant val 39.8µM
CC(=O)N[C@@H](Cc1c[nH]c2ccccc12)C(=O)OCc1cc(C(F)(F)F)cc(C(F)(F)F)c1	EPAC2 ant val 45µM!
COc1cc(-c2cccc(OC)c2OC)cc2c1OCCN(Cc1cn[nH]c1-c1ccc(Cl)cc1)C2	EPAC2 ant val inconclusive
Cc1cc(C(=O)NCc2nc(-c3ccccc3NC(=O)C3CCCO3)oc2C)nc(C)n1 (stereo unspecified)	EPAC2 ant val inconclusive
NC(Cc1c[nH]c2ccccc12)C(=O)O (stereo unspecified)	none
COC(=O)Nc1nc2ccc(C(=O)c3cccs3)cc2[nH]1	EPAC2 ant val 79µM!
c1ccc(Nc2nc(-c3ccc4c(c3)OCO4)nc3ccccc23)cc1	EPAC1 ag val 100µM
C[C@@H](O)[C@H]1C(=O)N2C(C(=O)[O-])=C(SC3Cn4cnc[n+]4C3)[C@H](C)[C@H]12 (stereo partly specified)	none
CN(Cc1ccco1)c1nc(-c2cccc(C#N)c2)nc2ccccc12	EPAC1 ag val 100µM
Cc1cccc(CNC(=O)c2cnn(-c3nccc(-c4cccs4)n3)c2C(C)C)n1	none
O=C1OC2(c3ccccc31)c1cc(I)c(O)c(I)c1Oc1c2cc(I)c(O)c1I	EPAC1 ag val 32µM
Cc1ncc(Cc2ccccc2)c(C2CCN(S(=O)(=O)C[C@]34CC[C@H](CC3=O)C4(C)C)CC2)n1	EPAC2 ant val inconclusive
COc1cc(-c2ccc(N=Nc3ccc4c(S(=O)(=O)O)cc(S(=O)(=O)O)c(N)c4c3O)c(OC)c2)ccc1N=Nc1ccc2c(S(=O)(=O)O)cc(S(=O)(=O)O)c(N)c2c1O	EPAC2 ant val 28µM!
O=C([C@@H]1C[C@@H](Sc2nc3ccccc3[nH]2)CN1Cc1ccc(C(F)(F)F)cc1)N1CCN(c2ccccc2F)CC1	none
CN(C)C(=O)c1ccc(-c2nc(N(C)Cc3ccco3)c3ccccc3n2)cc1	EPAC1 ag val inconclusive
COc1cccc(Cn2c(=O)c(CCc3ccccc3)nc3cnc(N4CCN(C)CC4)nc32)c1	EPAC1 ag val 112µM
CC(/C=C/c1cccc(Oc2ccc(F)cc2)c1)N(O)C(N)=O (stereo unspecified)	EPAC2 ant val 79µM
